The record followed here is PubChem BioAssay (EPA / NIEHS).

The target of test [1] is Transcription factor E2F1 (Homo sapiens) (UniProt Q01094). The experiment in a line: ATG_E2F_CIS: Attagene CIS-FACTORIAL HepG2 Assay for human E2F Transcription Factor 1 (AID 2282935). The note with it: HepG2 Attagene cis-reporter, E2F reporter RNA transcripts; actives raise or lower the signal. Summed up:
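Fluorescent RT-PCR products, digested with HpaI for 2 h at 37 C, are separated by capillary electrophoresis. Source RNA comes from transfected HepG2 cultures treated for 24 h.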

A short description of test [2]: ATG_E_Box_CIS: Attagene CIS-FACTORIAL HepG2 Assay for human Enhancer Box (E-box) (AID 2282936). The note with it: HepG2 E-box cis-reporter transcription, actives raise or lower the signal. Summed up: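 Fluorescent reporter fragments separated by capillary electrophoresis gave the signal; mRNA came from HepG2 cells transfected with cis-element reporters and treated 24 h. Curves fitted bidirectionally relative to DMSO controls.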

A short description of test [3]: ATG_M_61_CIS: Attagene CIS-FACTORIAL HepG2 Assay for M61 Transcription Factor (Internal Marker) (AID 2282937). The note with it: HepG2 Attagene CIS-FACTORIAL M61 internal marker reporter; actives raise or lower the signal. Summed up:
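This endpoint serves as an internal background control within a multiplexed HepG2 cis-reporter panel. Cells are exposed for 24 h; reporter mRNA is amplified, fluorescently labelled and sized by capillary electrophoresis, with DMSO as negative control.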

A short description of test [4]: ATG_EGR_CIS: Attagene CIS-FACTORIAL HepG2 Assay for human Early Growth Response 1 (EGR1) (AID 2282938). The note with it: HepG2 Attagene CIS-FACTORIAL EGR reporter mRNA; actives raise or lower the signal. Summed up: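 HepG2, transient MRTU transfection (cis promoters), 24 h compound. RNA → RT (oligo-dT) → PCR → 6-FAM labelling → HpaI cut → CE fluorescence. Bidirectional fit, DMSO baseline.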

Test [5] in a line: ATG_M_19_CIS: Attagene CIS-FACTORIAL HepG2 Assay for M19 Transcription Factor (Internal Marker) (AID 2282939). Particulars: HepG2 Attagene CIS-FACTORIAL M19 internal marker reporter; actives raise or lower the signal. Summed up: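 Signals come from fluorescence of labelled reporter-specific PCR fragments resolved by capillary electrophoresis, following 24 h treatment of HepG2 cells transfected with cis-promoter reporter units; activity was fitted in both directions relative to DMSO.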

A short description of test [6]: ATG_ERE_CIS: Attagene CIS-FACTORIAL HepG2 Assay for Estrogen Response Element (ERE) (AID 2282940). Particulars: HepG2 ERE cis-reporter, Attagene RNA transcript; actives raise or lower the signal. Summed up: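 Fluorescence of capillary-separated, FAM-labelled reporter cDNA fragments indicates reporter mRNA levels in HepG2 cells exposed to chemicals for 24 h. Transient transfection with cis-regulated units; data fitted in both directions against DMSO.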

The target of test [7] is Hepatocyte nuclear factor 3-beta (Homo sapiens) (UniProt Q9Y261). The experiment in a line: ATG_FoxA2_CIS: Attagene CIS-FACTORIAL HepG2 Assay for human Forkhead box A2 (FOXA2) (AID 2282942). Particulars: HepG2 cis-reporter transcription factor activity, 24 h; actives raise or lower the signal. Summed up: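 Cells: HepG2, transient multiplex reporter transfection. Exposure 24 h. Detection: reporter-specific RT-PCR, fluorescent labelling, restriction digest, capillary electrophoresis. Analysis: bidirectional curve fit, DMSO as negative control.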
Sequence of Hepatocyte nuclear factor 3-beta (Homo sapiens) (Q9Y261 whole entry, looked up): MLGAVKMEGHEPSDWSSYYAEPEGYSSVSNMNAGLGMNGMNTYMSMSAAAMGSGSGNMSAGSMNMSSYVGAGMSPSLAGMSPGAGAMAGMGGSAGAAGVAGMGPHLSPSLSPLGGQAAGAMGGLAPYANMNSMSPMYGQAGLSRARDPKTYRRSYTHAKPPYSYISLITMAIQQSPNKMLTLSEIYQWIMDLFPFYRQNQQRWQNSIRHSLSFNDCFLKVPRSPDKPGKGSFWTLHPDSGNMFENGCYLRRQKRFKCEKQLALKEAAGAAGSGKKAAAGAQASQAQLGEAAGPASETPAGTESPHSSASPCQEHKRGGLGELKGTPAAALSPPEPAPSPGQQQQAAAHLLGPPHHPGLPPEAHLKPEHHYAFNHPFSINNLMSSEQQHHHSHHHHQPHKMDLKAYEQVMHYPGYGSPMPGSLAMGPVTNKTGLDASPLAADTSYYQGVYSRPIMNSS

Test [8] is described as follows: ATG_FoxO_CIS: Attagene CIS-FACTORIAL HepG2 Assay for human Forkhead box O (FoxO) (AID 2282943). The note with it: HepG2 Attagene cis-reporter, FoxO element, mRNA; actives raise or lower the signal. Summed up: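 HepG2, transient MRTU transfection (cis element, endogenous TFs). Dose 24 h. TriZol RNA → oligo(dT) RT → PCR → 6-FAM primer extension → HpaI cut → CE. Gain/loss vs DMSO.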

Test [9] can be described thus: ATG_GATA_CIS: Attagene CIS-FACTORIAL HepG2 Assay for human GATA Binding Protein (AID 2282944). The note with it: HepG2 GATA cis-element reporter, Attagene multiplex mRNA; actives raise or lower the signal. Summed up: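 After transfecting HepG2 cells with multiple cis-regulated reporter units, chemicals are dosed for 24 h; isolated RNA undergoes RT-PCR and fluorescent labeling before capillary electrophoresis, with activity expressed against DMSO.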

Test [10] is described as follows: ATG_Ets_CIS: Attagene CIS-FACTORIAL HepG2 Assay for human Erythroblast Transformation Specific (ETS) (AID 2282941). The note with it: HepG2 ETS cis-reporter transcription, actives raise or lower the signal. Summed up: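 Multiplexed reporter transcript profiling: HepG2, 24 h treatment, total RNA to cDNA, PCR, 6-FAM labelling, HpaI cut, capillary electrophoresis. Gain- or loss-of-signal fitted against DMSO.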

Activity calls are given as the source filed them. Rule for the calls: active = hit-call score of the fitted dose curve at least 0.9, where 1 is the maximum; inactive = score below 0.9.

Sequence of Transcription factor E2F1 (Homo sapiens) (Q01094 whole entry, looked up): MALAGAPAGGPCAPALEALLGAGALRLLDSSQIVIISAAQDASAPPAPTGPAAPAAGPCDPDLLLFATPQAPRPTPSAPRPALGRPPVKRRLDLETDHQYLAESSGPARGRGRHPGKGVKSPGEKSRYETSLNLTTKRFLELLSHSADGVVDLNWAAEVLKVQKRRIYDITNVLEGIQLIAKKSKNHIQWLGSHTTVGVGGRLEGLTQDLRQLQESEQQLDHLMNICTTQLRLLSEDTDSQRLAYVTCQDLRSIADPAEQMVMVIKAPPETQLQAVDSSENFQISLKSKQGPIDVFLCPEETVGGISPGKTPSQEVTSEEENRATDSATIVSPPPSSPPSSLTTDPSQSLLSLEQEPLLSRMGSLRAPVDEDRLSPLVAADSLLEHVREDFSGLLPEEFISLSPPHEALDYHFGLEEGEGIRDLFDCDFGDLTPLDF

On to `O=c1c(O)c(-c2ccc(O)cc2O)oc2cc(O)cc(O)c12`, for which the result in [1], in test [2], in [3], in [4], in test [5] and in test [7] was inactive. In addition, the call in [8] and in test [9] was inactive. For the same compound, the AC50 (commonly the midpoint of the concentration-response curve, whichever way the signal moves) in test [6] is 0.65 µM (active).

Take `CC1CCC(=O)C1=O` (stereo unspecified): the call in test [1], in test [2], in test [3], in [4], in [5] and in [6] was inactive. Also, the call in test [7], in test [8] and in test [9] was inactive.

Take `CCC1COC(=O)O1` (stereo unspecified): the outcome in [1], in [2], in test [3], in test [4], in [5] and in test [6] was inactive. Besides, the compound was called inactive in test [10], in test [7], in test [8] and in test [9].

For the compound `CC(C)(C)N`, the call in test [1], in test [2], in test [3], in test [4], in [5] and in test [6] was inactive. Also, the call in test [10], in test [7], in [8] and in [9] was inactive.

Regarding `CCCCNS(=O)(=O)c1ccccc1`, the call in [1], in test [2], in test [3], in test [4], in test [5] and in test [6] was inactive. The compound was classed as inactive in test [10], in test [7], in [8] and in test [9].

On to `O=C(Nc1ccccc1)c1cc(Cl)ccc1O`, for which the call in test [1], in test [2], in [3], in test [5], in [6] and in [7] was inactive. In addition, the result in [9] was inactive. Further, the AC50 was 6.36 µM (active) in [4], 19.8 µM (active) in test [10] and 100 µM (active) in [8].

Consider `C=C(C)C(=O)OCC(O)COc1ccc(C(C)(C)c2ccc(OCC(O)COC(=O)C(=C)C)cc2)cc1` (stereo unspecified), for which the compound was classed as inactive in test [1], in test [2], in test [3], in [5], in test [6] and in [7]. In addition, the compound was classed as inactive in test [8]. The AC50 was 39.8 µM (active) in test [4] and 166 µM (active) in test [9].

For the compound `CN1CCN(C)CC1`, the outcome in test [1], in [2], in test [3], in test [4], in test [5] and in test [6] was inactive. For the same compound, the result in test [10], in test [7], in test [8] and in test [9] was inactive.

`CCCCCC1=CCCC1=O`: the compound was called inactive in [1], in [2], in [3], in test [4], in test [5] and in test [6]. In addition, the outcome in [10], in test [7], in test [8] and in test [9] was inactive.

In the case of `CCOC(=O)c1ccccc1C`, the outcome in [1], in test [2], in test [3], in [4], in [5] and in test [6] was inactive. Further, the call in test [10], in test [7], in [8] and in [9] was inactive.

Take `CCOC(=O)CC(=O)c1ccccc1`: the compound was classed as inactive in test [1], in test [2], in [3], in [4], in test [5] and in test [6]. In addition, the call in test [10], in test [7], in test [8] and in test [9] was inactive.

As to `CCCC=C(C=O)CC`, the outcome in test [1], in test [2], in test [3], in test [4], in [5] and in test [6] was inactive. Moreover, the call in [7], in test [8] and in test [9] was inactive.

On to `C[N+](C)(C)CCCNS(=O)(=O)C(F)(F)C(F)(F)C(F)(F)C(F)(F)C(F)(F)C(F)(F)C(F)(F)C(F)(F)F`, for which the compound was classed as inactive in [1], in test [2], in test [3], in [4], in test [5] and in test [6]. Also, the call in [7], in [8] and in test [9] was inactive.

For the compound `CCC1(C)C(=O)N(Cl)C(=O)N1Cl` (stereo unspecified), the call in test [1], in test [2], in test [3], in [5], in test [6] and in test [10] was inactive. The compound was classed as inactive in test [7] and in test [9]. Besides, the half-maximal activity concentration (AC50) is 34.5 µM (active) in test [4] and 29.8 µM (active) in [8].

As for `O=C(C=Cc1ccccc1)OCCc1ccccc1`, the call in [1], in test [2], in test [3], in test [4], in test [5] and in test [10] was inactive. Further, the outcome in [7], in [8] and in [9] was inactive. The AC50 in [6] was 32.7 µM (active).

For the compound `C=CC(=O)O[C@H]1C[C@@H]2CC[C@@]1(C)C2(C)C`, the outcome in test [1], in test [3], in test [10], in [7], in test [8] and in test [9] was inactive. Moreover, the AC50 in [2] was 25.3 µM (active); in test [4], 100 µM (active); in [5], 157 µM (active); in test [6] it was 24.9 µM (active).

For `C=CC(=O)OCCCCCCCC(C)C`, the compound was classed as inactive in test [1], in [3], in test [4], in [5], in test [10] and in [7]. For the same compound, the outcome in test [8] and in test [9] was inactive. Besides, the values for the AC50 in test [2] and in [6] were 157 µM (active) and 100 µM (active), respectively.

`CC(=O)C(C)C`: the compound was called inactive in test [1], in test [2], in test [3], in test [4], in [5] and in [6]. The compound was called inactive in test [10], in [7], in test [8] and in [9].

For the compound `O=C(O)c1cc(O)c2ccccc2c1O`, the AC50 was 59.1 µM (active) in [1], 8.86 µM (active) in test [2], 0.513 µM (active) in [6] and 52 µM (active) in test [8]. Besides, the compound was called inactive in [3], in [4], in test [5], in test [7] and in test [9].

For the compound `CC1=NN(c2ccc(S(=O)(=O)O)cc2)C(=O)C1N=Nc1ccccc1` (stereo unspecified), the outcome in test [1], in test [2], in test [3], in test [4], in test [5] and in [6] was inactive. Further, the result in test [10], in test [7], in test [8] and in test [9] was inactive.

`CCC(C)C(=O)OCCc1ccccc1` (stereo unspecified): the compound was called inactive in test [1], in test [2], in test [3], in test [4], in test [5] and in test [6]. Moreover, the outcome in test [10], in test [7], in test [8] and in [9] was inactive.

Take `CCCCCCCCCCCC(=O)N(C)CC(=O)O`: the compound was called inactive in test [1], in test [2], in test [3], in test [4], in test [5] and in test [7]. Moreover, the result in test [8] and in test [9] was inactive. Besides, the AC50 in test [6] was 14.3 µM (active).

Regarding `CCCCOC(=O)C(C)CC` (stereo unspecified), the outcome in test [1], in [2], in test [3], in test [4], in test [5] and in test [6] was inactive. Moreover, the compound was called inactive in [7], in [8] and in test [9].

As to `CO[Si](C)(C)OC`, the outcome in test [1], in test [2], in [3], in test [4], in test [5] and in test [6] was inactive. In addition, the result in [7], in test [8] and in test [9] was inactive.

Turning to `O=C(Oc1ccccc1)c1ccccc1O`, the compound was called inactive in test [1], in test [2], in [3], in test [4], in test [5] and in test [6]. Also, the compound was classed as inactive in [10], in test [7], in [8] and in test [9].

For `O=C(O)CCCC(=O)O`, the result in [1], in test [2], in [3], in test [4], in [5] and in test [6] was inactive. Besides, the compound was called inactive in test [10], in test [7], in [8] and in test [9].
